This is an account of results in PubChem BioAssay (NCI).

Each structure is given as a SMILES string. This is part of a sample that, as a whole, favours compounds with a hit. Of some 83,000 tested, about 20% had one in any assay.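 Note: values are percent growth. 100 is the growth of untreated cells, values between 100 and 0 indicate rising inhibition; between -100 and 0 indicates cell death.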 Values without a mark were called inactive. Activity calls are given as the source filed them. Rule for the calls: active = growth percent below 10; inactive = the rest.

What all share (assay): NCI-60 one-dose screen, 48 h (100 = growth as untreated, 0 = no growth, -100 = all killed)
One experiment relates to DU-145 prostate. The note with it: 10 µM unless noted.
The next experiment deals with K-562 leukemia. The note with it: 10 µM unless noted.
The subject of another experiment is MALME-3M melanoma. Conditions: 10 µM unless noted.
A further experiment has as its system MDA-MB-231 breast. The note with it: 10 µM unless noted.
A further experiment relates to SF-268 CNS. The note with it: 10 µM unless noted.
The subject of another experiment is SF-295 CNS. The note with it: 10 µM unless noted.
The next experiment concerns SF-539 CNS. The note with it: 10 µM unless noted.
The next experiment deals with UACC-257 melanoma. The note with it: 10 µM.
Another experiment relates to M14 melanoma. The note with it: 10 µM unless noted.
A further experiment relates to RXF 393 renal. Conditions: 10 µM unless noted.

Consider `COc1ccc(C2CC(c3cccs3)=NN2c2ccc(S(=O)(=O)NC(=O)Nc3ccc(C)cc3)cc2)cc1` (stereo not given), for which the growth in the experiment with DU-145 prostate was 102%; in the experiment on K-562 leukemia, 114%; with MALME-3M melanoma, 40.6%; with MDA-MB-231 breast, 117%; with SF-268 CNS it was 95.6%; with SF-295 CNS it was 100%. The growth was 98.3% with SF-539 CNS, 40.9% in the experiment on UACC-257 melanoma and 58.4% with M14 melanoma.
For the compound `O=C(Nc1ccc(F)c(Cl)c1)c1n[nH]c(=O)c2ccccc12`, the growth in the experiment on DU-145 prostate is 131%; in the experiment on K-562 leukemia it was 99.8%; in the experiment with MALME-3M melanoma it was 125%; in the experiment with MDA-MB-231 breast it was 98.3%; in the experiment on RXF 393 renal, -29.4% (active); with SF-268 CNS it was 99.4%. The results for the growth in the experiment on SF-295 CNS, in the experiment with SF-539 CNS and in the experiment with M14 melanoma were 84.8%, 124% and 115%, respectively.
On to `CCC#CC[C@H]1C/C=C2/C(=O)C=C[C@@H]2C/C=C\CCCC(=O)O1`, for which the growth was 9.38% (active) in the experiment on DU-145 prostate; 2.38% (active) in the experiment with K-562 leukemia; 1.52% (active) with MALME-3M melanoma; 16.1% with MDA-MB-231 breast; -65.4% (active) in the experiment with RXF 393 renal; 5.57% (active) in the experiment on SF-268 CNS. For the same compound, the growth in the experiment with SF-295 CNS was 4.47% (active); with SF-539 CNS, 8.07% (active); in the experiment on M14 melanoma, 2.84% (active).
Consider `COc1cc(CCn2nnc3c(NCCCCO)ncnc32)cc(OC)c1`, for which the growth in the experiment with DU-145 prostate is 104%; with K-562 leukemia, 116%; with MALME-3M melanoma it was 111%; in the experiment on MDA-MB-231 breast, 120%; in the experiment on SF-268 CNS it was 105%; in the experiment on SF-295 CNS, 105%. Besides, the growth in the experiment on SF-539 CNS is 111%; with UACC-257 melanoma, 103%; in the experiment with M14 melanoma, 90.3%.
Consider `Cc1cccc2cc(/C=C/C(=O)/C=C/c3ccc(Cl)cc3)c(=O)[nH]c12`, for which the growth was 39.1% in the experiment with DU-145 prostate; 10.8% in the experiment on K-562 leukemia; 106% in the experiment on MALME-3M melanoma; 25.7% in the experiment with MDA-MB-231 breast; 36.8% with RXF 393 renal; 62% in the experiment with SF-268 CNS. Besides, the figures for the growth in the experiment with SF-295 CNS, in the experiment on SF-539 CNS and with M14 melanoma were 83.8%, 69.7% and 30.5%, respectively.
As for `CC1=CNNc2c3ncnc-3ncn21`, the growth was 104% with DU-145 prostate; 101% in the experiment on K-562 leukemia; 102% in the experiment with MALME-3M melanoma; 103% with MDA-MB-231 breast; 103% in the experiment with SF-268 CNS; 103% in the experiment on SF-295 CNS. For the same compound, the growth in the experiment with SF-539 CNS is 101%; in the experiment with UACC-257 melanoma it was 109%; in the experiment with M14 melanoma, 108%.
For the compound `NC(N)=NC(N)=Nc1ccccc1-c1ccccc1`, the growth in the experiment with DU-145 prostate is 114%; in the experiment on K-562 leukemia, 104%; with MALME-3M melanoma, 110%; in the experiment on MDA-MB-231 breast, 116%; in the experiment on RXF 393 renal, 112%; in the experiment with SF-268 CNS, 113%. For the same compound, the growth is 113% in the experiment on SF-295 CNS, 110% in the experiment with SF-539 CNS and 108% in the experiment on M14 melanoma.
With `C=CCc1cc(Cl)cc2c(OC(C)=O)c(C(C)=O)c(-c3ccccc3)nc12`, the growth was 112% in the experiment with DU-145 prostate; 109% in the experiment on K-562 leukemia; 104% in the experiment with MALME-3M melanoma; 90.7% in the experiment on MDA-MB-231 breast; 130% with RXF 393 renal; 109% in the experiment with SF-268 CNS. Further, the figures for the growth in the experiment with SF-295 CNS, in the experiment on SF-539 CNS and in the experiment with M14 melanoma were 114%, 110% and 104%, respectively.
On to `CSc1ccccc1C#C/C=C\C#Cc1ccccc1N1CCCC1=O`, for which the growth in the experiment on DU-145 prostate was 85.7%; with K-562 leukemia, 14.7%; with MALME-3M melanoma, 50%; in the experiment with MDA-MB-231 breast it was 51%; with RXF 393 renal, 52.9%; in the experiment with SF-268 CNS, 56.6%. Besides, the growth with SF-295 CNS was 65.3%; in the experiment with SF-539 CNS, 55.1%; in the experiment on M14 melanoma it was 64.5%.
Regarding `COc1ccc(/C=C2\C(=O)N(C(=O)c3csc(NC(C)=O)n3)N=C2C)cc1`, the growth was 108% in the experiment with DU-145 prostate; 95.3% in the experiment on K-562 leukemia; 90.5% in the experiment with MALME-3M melanoma; 105% with MDA-MB-231 breast; 99.1% with SF-268 CNS; 105% in the experiment with SF-295 CNS. Further, the figures for the growth in the experiment on SF-539 CNS, with UACC-257 melanoma and in the experiment on M14 melanoma were 104%, 89.2% and 98.7%, respectively.
As for `COc1cc(C2CC(c3c(C)[n+]([O-])c4ccccc4[n+]3[O-])=NN2)cc(OC)c1OC` (stereo not given), the growth with DU-145 prostate was 112%; in the experiment with K-562 leukemia, 106%; with MALME-3M melanoma, 112%; with MDA-MB-231 breast, 104%; with RXF 393 renal, -20.2% (active); in the experiment on SF-268 CNS it was 112%. Moreover, the results for the growth in the experiment on SF-295 CNS, in the experiment on SF-539 CNS and with M14 melanoma were 103%, 124% and 101%, respectively.
As for `c1ccc2c(c1)Oc1ccccc1C2C1c2ccccc2Oc2ccccc21`, the growth with DU-145 prostate is 93.6%; with K-562 leukemia it was 93.6%; in the experiment with MALME-3M melanoma, 108%; with MDA-MB-231 breast, 93.1%; in the experiment on RXF 393 renal, 94.2%; with SF-268 CNS it was 97.2%. The growth was 96.1% in the experiment on SF-295 CNS, 96.5% in the experiment with SF-539 CNS and 99.1% in the experiment on M14 melanoma.
Regarding `O=Nc1c(-c2c(O)[nH]c3ccc([N+](=O)[O-])cc23)[nH]c2ccc(O)cc12`, the growth in the experiment on DU-145 prostate was 6.72% (active); in the experiment on K-562 leukemia, 20.9%; in the experiment on MALME-3M melanoma, 11.7%; in the experiment with MDA-MB-231 breast, 25.4%; in the experiment on SF-268 CNS it was 6.5% (active); in the experiment on SF-295 CNS it was 20.9%. The growth in the experiment on SF-539 CNS is -34.1% (active); with UACC-257 melanoma, 9.29% (active); with M14 melanoma, 11.4%.
Regarding `O=C(Nc1cccc(C(F)(F)F)c1)Nc1ccc(OCc2nnc(-c3ccccc3)o2)c(F)c1`, the growth is 31.9% in the experiment with DU-145 prostate; 22.1% in the experiment with K-562 leukemia; 53.7% in the experiment with MALME-3M melanoma; 42.9% with MDA-MB-231 breast; 58.7% in the experiment on SF-268 CNS; 17% in the experiment on SF-295 CNS. The growth with SF-539 CNS is 27.8%; in the experiment with UACC-257 melanoma, 70%; in the experiment with M14 melanoma, 40.9%.
Take `Nc1c(C(=O)Nc2cccc([N+](=O)[O-])c2)sc2nc3c(cc12)C(O)CCC3` (stereo not given): the growth was 71.4% with DU-145 prostate; 17.6% in the experiment with K-562 leukemia; 65.8% in the experiment with MALME-3M melanoma; 65.5% in the experiment with MDA-MB-231 breast; 60.5% in the experiment with SF-268 CNS; 57.4% in the experiment on SF-295 CNS. In addition, the growth with SF-539 CNS is 37%; in the experiment with UACC-257 melanoma, 66.8%; with M14 melanoma, 35.3%.
